Source: PubChem BioAssay AID1117358 (Southern Research Institute, 2015)
Out of some 2,300 compounds screened, about 160 (7%) were called active. How the calls were made is not given here. Not all results are given here. Potency and affinity values are given separately.

Experiment: Vero cell cytotoxicity, dose response, cytotoxicity control for Vif-APOBEC3G degradation inhibitor project, Vero cells (AID 1117358)
Conditions: CellTiter-Glo ATP luminescence, 72 h; series mostly up to 40 µM; viability: at the top concentration

| SMILES | viability |
| --- | --- |
| CC(C(=O)N1CCOCC1)(c1ccccc1)c1ccccc1 | 99.1% (inactive) |
| COc1ccc(C(C)(C)C)cc1NC(=O)C1C2C=CC(C2)C1C(=O)O (centres undefined) | 95.7% (inactive) |
| CC1CCCC(NC(=O)Cn2cc3c(n2)CCCCC3)C1C (centres undefined) | 97.6% (inactive) |
| CCOC(=O)N1CCN(CC(=O)c2ccc3c(c2)CCN3C(C)=O)CC1 | 103% (inactive) |
| CCOc1ccc2[nH]c(=O)c(CN(Cc3nnnn3Cc3ccco3)C3CCCCC3)cc2c1 | 94.2% (inactive) |
| CCOC(=O)c1ccc(NC(=O)CSCc2ccco2)cc1 | 105% (inactive) |
| Cc1cc(C)n(CC(O)CN2c3ccccc3Sc3ccccc32)n1 (centres undefined) | 92.5% (inactive) |
| CCOc1cc(Cl)c(S(=O)(=O)NCc2ccccn2)cc1Cl | 90.8% (inactive) |
| COC(=O)COc1ccc(S(=O)(=O)NCc2ccco2)cc1Cl | 95.7% (inactive) |
| O=C(Cn1ncc2c(=O)oc3ccccc3c21)N1CCCc2ccccc21 | 94.4% (inactive) |
| CCC(C)NS(=O)(=O)c1ccc(S(=O)(=O)N(CC(=O)Nc2ccccc2)CC2CCCO2)cc1 (centres undefined) | 97.2% (inactive) |
| Cc1cccc(C)c1NC(=O)COC(=O)c1cc(-c2cccnc2)nc2ccccc12 | 80.7% (inactive) |
| CCOC(=O)CC1Sc2ccccc2NC1=O (centres undefined) | 86.3% (inactive) |
| COc1cc(O)oc1C=Nc1ccccc1 | 93.3% (inactive) |
| Cc1ccc(S(=O)(=O)N=Nc2c(O)[nH]c3ccccc23)cc1 | 99.4% (inactive) |
| CCOC(=O)C1=C(CSc2nc(C)ccc2C#N)OC(N)=C(C#N)C1c1cccc(OC)c1OC (centres undefined) | 95.5% (inactive) |
| Cc1nc(NC(=O)CN2CCOCC2)sc1-c1ccccc1 | 91.9% (inactive) |
| O=C(O)CC(C(=O)O)N1C(=O)/C(=C/c2ccc(-c3nc4ccccc4s3)o2)SC1=S (centres undefined) | 97.1% (inactive) |
| O=C1CC(c2ccco2)CC(O)=C1C=Nc1ccc(Br)cc1 (centres undefined) | 95.1% (inactive) |
| COc1ccc(OCC(=O)O/N=C(\N)Cc2ccc(Cl)cc2)cc1 | 91.2% (inactive) |
| CCC(=O)Nc1nc2ccc(NC(C)=O)cc2s1 | 90.9% (inactive) |
| CCOC(=O)N1CCC(NC(=O)c2cc3c(C)nc4ccccc4c3o2)CC1 | 102% (inactive) |
| CCOC(=O)C1CCN(C(=O)c2ccc(OC)cc2OC)CC1 | 106% (inactive) |
| COc1ccc(NC(=O)Nc2cccs2)cc1OC | 108% (inactive) |
| CCOC(=O)Nc1nnc(-c2ccccc2OC)s1 | 90.3% (inactive) |

| SMILES | viability |
| --- | --- |
| C=CCOC(=O)CN1C(=O)c2ccccc2C1=O | 99.6% (inactive) |
| COc1ccc(OC)c(NC(=O)CSc2nnc(CCCO)n2-c2ccccc2)c1 | 96.8% (inactive) |
| CCn1c(SCC(=O)n2c(C)c(C)c3ccccc32)nnc1-c1ccco1 | 91.6% (inactive) |
| CCOc1ccccc1CNC(=O)Cn1c(=O)oc2ccccc21 | 99.8% (inactive) |
| COc1ccccc1N1CCN(C(=O)c2cc(-c3cccs3)on2)CC1 | 107% (inactive) |
| Cc1ccccc1CS(=O)(=O)Cc1ccc(C(=O)N2CCOCC2)o1 | 91.3% (inactive) |
| CCOc1cc(C)nc(NCCc2ccc(OC)c(OC)c2)n1 | 90.1% (inactive) |
| COc1ccc(OC)c(NC(=O)NCc2ccc(F)cc2)c1 | 99.7% (inactive) |
| O=C1c2ccccc2C(=O)N1CCc1csc(-c2ccc(F)cc2)n1 | 101% (inactive) |
| Cc1cc(-c2cc(-c3ccc(Cl)cc3)nc(N)c2C#N)co1 | 103% (inactive) |
| COc1ccc(Oc2nc(C)cc(C)c2C#N)cc1 | 99.7% (inactive) |
| O=[N+]([O-])c1cc(/C=N\Nc2nccs2)ccc1O | 108% (inactive) |
| CC(OC(=O)c1cccs1)C(=O)NCc1ccco1 (centres undefined) | 99% (inactive) |
| CCc1nc(SCC(=O)Nc2ccc(C(=O)O)cc2)n[nH]1 | 96% (inactive) |
| CCc1cccc(NC(=O)Cn2ncn3c(cc4ccccc43)c2=O)c1 | 96.6% (inactive) |
| COCCNC(=O)COc1ccc(Br)cc1Cl | 88.5% (inactive) |
| CSc1cccc(NC(=O)CN(c2cc(C)ccc2C)S(C)(=O)=O)c1 | 96.9% (inactive) |
| Cn1c(CN2CCOCC2)nc2cc(NC(=O)c3ccc(F)cc3)ccc21 | 94.2% (inactive) |
| N#Cc1nc(-c2ccco2)oc1N1CCN(c2ccccc2)CC1 | 96.4% (inactive) |
| CCC(C)(C)n1nnnc1C(c1cc2cc(C)ccc2[nH]c1=O)N1CCCc2ccccc21 (centres undefined) | 105% (inactive) |
| O=C(OCc1ccc(Cl)cc1)c1cnccn1 | 94% (inactive) |
| O=C(CSc1nccn1Cc1ccccc1)Nc1nccs1 | 95.5% (inactive) |
| Cc1ccc(NC(=O)CCC(=O)NNC(=O)COc2cccc3ccccc23)c(C)c1 | 95.2% (inactive) |
| CS(=O)(=O)N(CC(=O)NCc1ccc2c(c1)OCO2)Cc1ccccc1 | 96.3% (inactive) |
| O=C(O)Cc1ccc(C(=O)c2ccccc2)s1 | 96.4% (inactive) |

| SMILES | viability |
| --- | --- |
| Oc1ccc(/C=N/NC2=NCCCCC2)c(O)c1 | 101% (inactive) |
| CC(=O)C1CCN(Cc2ccccc2)CC1 | 97.3% (inactive) |
| Cc1ccc(C)n1Cc1ccc(C(=O)O)cc1 | 88.8% (inactive) |
| Cn1cccc1C(=O)NC(=O)COC(=O)CC12CC3CC(CC(Br)(C3)C1)C2 | 97% (inactive) |
| O=C(COC(=O)c1cc(-c2ccco2)nc2ccccc12)NCc1ccc2c(c1)OCO2 | 101% (inactive) |
| Cc1nc(C(=O)N(C)C)nn1-c1cc(Cl)cc(Cl)c1 | 97.7% (inactive) |
| CCOC(=O)c1ccc(-n2ncc(C(=O)OCC)c2N)cc1 | 92.9% (inactive) |
| Cc1ccc(S(=O)(=O)N2CCC(C(=O)Nc3nnc(-c4ccco4)s3)CC2)cc1 | 102% (inactive) |
| CCN(CC)c1ccc(/C=N/n2c(C)cc(C)cc2=O)cc1 | 92.2% (inactive) |
| CCOc1ccc(Br)cc1/C=N/O | 98.1% (inactive) |
| CCOc1ccc(N(CC(=O)NC2CCCCC2)S(=O)(=O)c2c(C)noc2C)cc1 | 94.7% (inactive) |
| Cc1onc(-c2ccccc2)c1C(=O)N1CCCc2ccccc21 | 93.6% (inactive) |
| C=CCn1c(SCC(=O)c2cc(C)n(C(C)COC)c2C)nc2sc(C)c(C)c2c1=O (centres undefined) | 97.2% (inactive) |
| CCOC(=O)c1ccc(NS(=O)(=O)c2ccc3c(c2)oc(=O)n3C)cc1 | 99.5% (inactive) |
| Cc1nnc(-c2cnn(-c3ccccc3)c2N)n1Cc1cccc(C(F)(F)F)c1 | 88.8% (inactive) |
| C/C(=C1\SC(N2CCOCC2)=NC1=O)c1ccccc1 | 101% (inactive) |
| Cc1noc(C)c1C(=O)N1CCN(c2ncccn2)CC1 | 109% (inactive) |
| COc1ccc(NS(=O)(=O)c2cccc(Cl)c2Cl)cc1S(=O)(=O)N1CCCCC1 | 86.5% (inactive) |
| CCC(=O)N1CCN(c2ccccc2NC(=O)c2cccc(C)c2)CC1 | 107% (inactive) |
| O=C(NCc1ccc(Cl)cc1)c1ccccc1Oc1ccccc1 | 102% (inactive) |
| COC(=O)c1cccc(NC(=O)c2cccc(OC)c2)c1 | 83% (inactive) |
| CCC(=O)NNc1ncnc2ccccc12 | 94.4% (inactive) |
| COc1cc2c(cc1NC(=O)COC(=O)Cn1cnc3ccccc31)oc1ccccc12 | 88.4% (inactive) |
| CCOC(=O)N1CCC(Nc2c(-c3ccc(C)cc3)c(=O)c2=O)CC1 | 98.5% (inactive) |
